What all share (settings): mRNA level, 48 h; actives raise or lower the signal
Read-out in test [1]: JUN Transcription Factor, JUN (gene 3725)
Briefly: LTEA_HepaRG_JUN: Life Technologies and Expression Analysis (LTEA) Assay for JUN Transcription Factor using HepaRG (AID 2283513). In outline: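 mRNA measured by TaqMan qRT-PCR after 48 h chemical exposure of HepaRG cultures; normalization to three housekeeping genes. Duplicate eight-point half-log curves from 100 uM in 0.5% DMSO; gain or loss fitted against DMSO baseline.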

Read-out in test [2]: Lipase C (LIPC), LIPC (gene 3990)
Nature of the test: LTEA_HepaRG_LIPC: Life Technologies and Expression Analysis (LTEA) Assay for Lipase C (LIPC) using HepaRG (AID 2283514). The method in brief:
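In this multiplexed gene-expression screen, human HepaRG cultures received test chemicals for 48 h across eight concentrations with 100 uM highest, in duplicate. Values reflect LIPC mRNA induction or suppression versus DMSO vehicle, from normalized qRT-PCR.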

Read-out in test [3]: Lipoprotein lipase (LPL), LPL (gene 4023)
Nature of the test: LTEA_HepaRG_LPL: Life Technologies and Expression Analysis (LTEA) Assay for Lipoprotein lipase (LPL) using HepaRG (AID 2283515). The method in brief:
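Concentration-response testing used half-log steps from 100 uM in 0.5% DMSO on human HepaRG cells, 48 h, duplicate wells. Phenobarbital 1 mM served as induction control; LPL mRNA was normalized to ACTB, GAPDH, POLR2A.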

Read-out in test [4]: MicroRNA 122 (MIR122), gene 406906
Briefly: LTEA_HepaRG_MIR122: Life Technologies and Expression Analysis (LTEA) Assay for MicroRNA 122 (MIR122) using HepaRG (AID 2283516). Also: the transcript read is the microRNA miR-122. The method in brief:
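Expression measured by microfluidic qRT-PCR with three housekeeping genes for normalisation, after 48 h treatment of HepaRG cultures. Eight concentrations (top 100 uM, half-log steps, 0.5% DMSO vehicle) in duplicate; gain or loss fitted relative to vehicle.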

Read-out in test [5]: matrix metalloproteinase-10 (MMP10), MMP10 (gene 4319)
Nature of the test: LTEA_HepaRG_MMP10: Life Technologies and Expression Analysis (LTEA) Assay for matrix metalloproteinase-10 (MMP10) using HepaRG (AID 2283517). The method in brief:
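In differentiated HepaRG cultures kept in 0.5% DMSO, test chemicals act for 48 h over an eight-point range with a top dose of 100 uM. Expression is then quantified by TaqMan RT-PCR against ACTB, GAPDH and POLR2A.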

Read-out in test [6]: MYC, MYC (gene 4609)
Nature of the test: LTEA_HepaRG_MYC: Life Technologies and Expression Analysis (LTEA) Assay for MYC using HepaRG (AID 2283518). In outline:
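MYC transcript changes, up or down relative to 0.5% DMSO, from TaqMan qRT-PCR normalized to three housekeeping genes. Human HepaRG cultures received chemicals for 48 h at eight half-log concentrations up to 100 uM, in duplicate.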

Read-out in test [7]: matrix metalloproteinase-3 (MMP3), MMP3 (gene 4314)
Nature of the test: LTEA_HepaRG_MMP3: Life Technologies and Expression Analysis (LTEA) Assay for matrix metalloproteinase-3 (MMP3) using HepaRG (AID 2283519). In outline: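 Human liver HepaRG cultures received chemicals (top concentration 100 uM, 0.5% DMSO) for 48 h in duplicate. MMP3 mRNA induction or loss was then assessed via TaqMan qRT-PCR with housekeeping-gene normalisation.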

Read-out in test [8]: Paternally Expressed 10 (PEG10), PEG10 (gene 23089)
Briefly: LTEA_HepaRG_PEG10: Life Technologies and Expression Analysis (LTEA) Assay for Paternally Expressed 10 (PEG10) using HepaRG (AID 2283520). The method in brief: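 PEG10 transcript measured by Fluidigm qRT-PCR, normalized to three housekeeping genes, in HepaRG cells treated 48 h (highest 100 uM, half-log steps, 0.5% DMSO vehicle). Cells plated 48 h before switching to serum-free induction medium.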

Read-out in test [9]: Nuclear factor NF-kappa-B p105 subunit (Homo sapiens) (UniProt P19838)
Nature of the test: LTEA_HepaRG_NFKB1: Life Technologies and Expression Analysis (LTEA) Assay for Nuclear Factor Kappa B Subunit 1 (NFKB1) using HepaRG (AID 2283521).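 Also: TaqMan qRT-PCR transcript normalised to ACTB GAPDH and POLR2A housekeeping genes.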 In outline: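 Differentiated human HepaRG cells in serum-free induction medium with 0.5% DMSO were exposed for 48 h to eight half-log concentrations, top 100 uM, in duplicate. NFKB1 mRNA measured by Fluidigm TaqMan qRT-PCR, normalised to ACTB, GAPDH and POLR2A; bidirectional fit versus DMSO.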

Read-out in test [10]: Protein phosphatase 2A (PPP2R4), PTPA (gene 5524)
Nature of the test: LTEA_HepaRG_PPP2R4: Life Technologies and Expression Analysis (LTEA) Assay for Protein phosphatase 2A (PPP2R4) using HepaRG (AID 2283522). In outline:
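Expression was quantified by Fluidigm qRT-PCR normalised to three housekeeping genes after 48 h treatment. Human HepaRG cells received an 8-point series from 100 µM downward by half-logs, in duplicate with 0.5% DMSO vehicle and 1 mM phenobarbital as induction control.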

Read-out in test [11]: Phosphatase and tensin (PTEN), PTEN (gene 5728)
Briefly: LTEA_HepaRG_PTEN: Life Technologies and Expression Analysis (LTEA) Assay for Phosphatase and tensin (PTEN) using HepaRG (AID 2283523). In outline:
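Expression of PTEN is quantified in the human liver line HepaRG following two days of dosing (top concentration 100 uM, half-log dilutions, 0.5% DMSO). Values derive from bidirectional curve fitting relative to DMSO controls.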

Read-out in test [12]: solute carrier (SLC22A1), SLC22A1 (gene 6580)
Briefly: LTEA_HepaRG_SLC22A1: Life Technologies and Expression Analysis (LTEA) Assay for solute carrier (SLC22A1) using HepaRG (AID 2283524). The method in brief:
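Transcript induction or suppression of SLC22A1 in human HepaRG cultures is scored after 48 h chemical treatment, with DMSO (0.5%) as baseline for bidirectional fitting. Concentrations span eight half-log points topping at 100 uM.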

Read-out in test [13]: Pyruvate Dehydrogenase Kinase 4 (PDK4), PDK4 (gene 5166)
Briefly: LTEA_HepaRG_PDK4: Life Technologies and Expression Analysis (LTEA) Assay for Pyruvate Dehydrogenase Kinase 4 (PDK4) using HepaRG (AID 2283525). The method in brief:
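Eight-point, half-log concentration series (max 100 uM, 0.5% DMSO) applied to differentiated HepaRG cells for 48 h in duplicate. Endpoint: PDK4 mRNA induction or repression by qRT-PCR against DMSO baseline.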

Read-out in test [14]: NAD(P)H dehydrogenase [quinone] 1 (NQO1), NQO1 (gene 1728)
Briefly: LTEA_HepaRG_NQO1: Life Technologies and Expression Analysis (LTEA) Assay for NAD(P)H dehydrogenase [quinone] 1 (NQO1) using HepaRG (AID 2283526). In outline: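 NQO1 transcript induction or loss measured by TaqMan qRT-PCR, referenced to three housekeeping genes and fitted bidirectionally against 0.5% DMSO. HepaRG cultures exposed 48 h, duplicate, eight-point half-log series, top 100 uM.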

Read-out in test [15]: Nuclear factor erythroid 2-related factor 2 (Homo sapiens) (UniProt Q16236)
Nature of the test: LTEA_HepaRG_NFE2L2: Life Technologies and Expression Analysis (LTEA) Assay for Nuclear factor erythroid 2-related factor 2 (NFE2L2) Transcription Factor using HepaRG (AID 2283527).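 As to outcome: TaqMan qRT-PCR transcript level normalised to ACTB GAPDH and POLR2A housekeeping genes.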 In outline: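 Human liver HepaRG line treated in duplicate for 48 h with an eight-point series topping at 100 uM. Gene expression of NFE2L2 by qRT-PCR, bidirectionally fitted against the vehicle control.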

Read-out in test [16]: succinate dehydrogenase complex iron sulfur subunit B (SDHB), SDHB (gene 6390)
Briefly: LTEA_HepaRG_SDHB: Life Technologies and Expression Analysis (LTEA) Assay for succinate dehydrogenase complex iron sulfur subunit B (SDHB) using HepaRG (AID 2283528). In outline: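 HepaRG cells (~100,000/well, plated 48 h) exposed in duplicate for 48 h in serum-free induction medium to 8-point half-log series from 100 uM in 0.5% DMSO; mRNA by qRT-PCR normalised to ACTB, GAPDH, POLR2A; bidirectional fit versus DMSO.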

Read-out in test [17]: Signal transducer and activator of transcription 3 (Homo sapiens) (UniProt P40763)
Nature of the test: LTEA_HepaRG_STAT3: Life Technologies and Expression Analysis (LTEA) Assay for Signal transducer and activator of transcription (STAT3) using HepaRG (AID 2283529). In outline:
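In this transcriptional endpoint, HepaRG cultures receive test chemicals at up to 100 uM for 48 h, tested in duplicate. STAT3 mRNA is normalized to ACTB, GAPDH and POLR2A.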

Read-out in test [18]: solute carrier (SLCO1B1), SLCO1B1 (gene 10599)
Nature of the test: LTEA_HepaRG_SLCO1B1: Life Technologies and Expression Analysis (LTEA) Assay for solute carrier (SLCO1B1) using HepaRG (AID 2283530). In outline:
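SLCO1B1 transcript levels were quantified by TaqMan qRT-PCR using three housekeeping genes for normalization. This followed 48 h chemical exposure (100 uM top, half-log, 8 points, 0.5% DMSO) of HepaRG liver cells, with gain or loss fitted relative to DMSO.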

Read-out in test [19]: sulfotransferase 2A1 (SULT2A1), SULT2A1 (gene 6822)
Nature of the test: LTEA_HepaRG_SULT2A1: Life Technologies and Expression Analysis (LTEA) Assay for sulfotransferase 2A1 (SULT2A1) using HepaRG (AID 2283531). The method in brief:
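Expression change of SULT2A1, by qRT-PCR with three housekeeping-gene normalization, was scored bidirectionally versus DMSO. Cells: differentiated HepaRG, dosed in duplicate for 48 h across 8 points, highest 100 µM, half-log dilution, 0.5% DMSO.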

Read-out in test [20]: Transforming Growth Factor (TGFA), TGFA (gene 7039)
Briefly: LTEA_HepaRG_TGFA: Life Technologies and Expression Analysis (LTEA) Assay for Transforming Growth Factor (TGFA) using HepaRG (AID 2283532). In outline:
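Gene expression of TGFA was quantified by qRT-PCR after human HepaRG cells were treated for 48 h with test chemicals (eight concentrations, highest 100 uM, 0.5% DMSO). Activity in either direction was fitted relative to DMSO.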

Calls of active or inactive are those of the source. The calls were made as follows: active = hit-call score of the fitted dose curve at least 0.9, where 1 is the maximum; inactive = score below 0.9.

Sequence of Nuclear factor erythroid 2-related factor 2 (Homo sapiens) (Q16236 whole entry, looked up): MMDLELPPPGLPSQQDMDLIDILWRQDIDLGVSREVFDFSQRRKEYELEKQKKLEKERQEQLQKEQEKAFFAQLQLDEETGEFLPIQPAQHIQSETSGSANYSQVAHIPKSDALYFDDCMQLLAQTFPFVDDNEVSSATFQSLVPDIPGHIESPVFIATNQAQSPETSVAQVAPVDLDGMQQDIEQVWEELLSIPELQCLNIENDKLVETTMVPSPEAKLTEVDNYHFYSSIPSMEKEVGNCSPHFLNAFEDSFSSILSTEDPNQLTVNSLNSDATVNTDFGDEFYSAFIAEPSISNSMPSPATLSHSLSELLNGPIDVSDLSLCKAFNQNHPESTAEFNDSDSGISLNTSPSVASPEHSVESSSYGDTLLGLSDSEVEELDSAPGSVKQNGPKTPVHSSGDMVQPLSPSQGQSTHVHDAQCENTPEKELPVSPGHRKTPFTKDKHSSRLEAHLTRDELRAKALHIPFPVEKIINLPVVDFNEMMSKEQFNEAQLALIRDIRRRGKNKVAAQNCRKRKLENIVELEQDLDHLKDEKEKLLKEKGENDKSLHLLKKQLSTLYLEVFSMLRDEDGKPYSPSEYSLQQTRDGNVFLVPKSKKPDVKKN
Sequence of Signal transducer and activator of transcription 3 (Homo sapiens) (P40763 whole entry, looked up): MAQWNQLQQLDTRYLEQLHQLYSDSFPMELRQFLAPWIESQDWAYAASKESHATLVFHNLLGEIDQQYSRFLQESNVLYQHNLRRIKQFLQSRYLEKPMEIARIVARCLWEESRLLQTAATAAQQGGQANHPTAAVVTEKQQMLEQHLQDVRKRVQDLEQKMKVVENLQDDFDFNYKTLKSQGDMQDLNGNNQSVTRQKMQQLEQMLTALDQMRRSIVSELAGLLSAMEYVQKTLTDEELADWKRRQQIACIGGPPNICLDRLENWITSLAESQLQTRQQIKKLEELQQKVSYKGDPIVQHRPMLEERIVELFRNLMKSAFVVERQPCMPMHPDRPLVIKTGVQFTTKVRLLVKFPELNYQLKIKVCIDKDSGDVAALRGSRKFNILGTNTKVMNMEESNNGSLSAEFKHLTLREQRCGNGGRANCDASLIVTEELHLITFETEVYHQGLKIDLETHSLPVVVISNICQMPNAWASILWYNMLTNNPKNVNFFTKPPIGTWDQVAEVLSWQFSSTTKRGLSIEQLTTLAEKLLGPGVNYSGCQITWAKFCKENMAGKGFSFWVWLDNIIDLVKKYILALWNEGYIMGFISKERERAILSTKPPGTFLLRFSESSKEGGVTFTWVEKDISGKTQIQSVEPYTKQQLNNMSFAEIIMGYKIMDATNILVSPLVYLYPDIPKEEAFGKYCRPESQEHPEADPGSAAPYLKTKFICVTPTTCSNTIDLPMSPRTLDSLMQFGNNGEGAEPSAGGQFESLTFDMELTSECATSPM
Sequence of Nuclear factor NF-kappa-B p105 subunit (Homo sapiens) (P19838 whole entry, looked up): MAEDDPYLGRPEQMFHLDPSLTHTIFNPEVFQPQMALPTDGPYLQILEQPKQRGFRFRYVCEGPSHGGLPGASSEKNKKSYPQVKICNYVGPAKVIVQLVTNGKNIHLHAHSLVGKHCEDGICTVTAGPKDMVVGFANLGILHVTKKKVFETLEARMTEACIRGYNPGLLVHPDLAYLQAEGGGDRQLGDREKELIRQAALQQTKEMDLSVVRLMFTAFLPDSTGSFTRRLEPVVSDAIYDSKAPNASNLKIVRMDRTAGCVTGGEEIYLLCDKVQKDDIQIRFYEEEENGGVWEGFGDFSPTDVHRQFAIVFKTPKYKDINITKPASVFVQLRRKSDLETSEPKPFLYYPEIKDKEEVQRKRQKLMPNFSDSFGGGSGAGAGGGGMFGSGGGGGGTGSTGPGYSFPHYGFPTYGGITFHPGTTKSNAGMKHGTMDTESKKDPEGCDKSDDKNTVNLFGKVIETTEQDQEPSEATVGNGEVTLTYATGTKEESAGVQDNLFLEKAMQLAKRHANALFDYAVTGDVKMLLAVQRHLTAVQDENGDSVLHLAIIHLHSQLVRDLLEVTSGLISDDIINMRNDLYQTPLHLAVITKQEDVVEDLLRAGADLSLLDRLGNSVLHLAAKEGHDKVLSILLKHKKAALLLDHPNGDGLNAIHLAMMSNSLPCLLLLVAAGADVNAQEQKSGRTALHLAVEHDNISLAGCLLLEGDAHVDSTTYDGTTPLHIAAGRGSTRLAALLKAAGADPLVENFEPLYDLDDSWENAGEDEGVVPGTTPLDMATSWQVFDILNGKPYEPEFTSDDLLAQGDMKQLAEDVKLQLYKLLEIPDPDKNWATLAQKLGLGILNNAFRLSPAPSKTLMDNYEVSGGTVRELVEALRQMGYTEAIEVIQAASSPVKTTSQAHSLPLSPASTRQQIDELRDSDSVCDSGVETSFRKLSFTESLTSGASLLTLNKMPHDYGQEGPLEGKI

By AC50 is commonly meant the concentration at which the activity in the assay is half-maximal. `Cc1[nH]c(=O)n(C(C)(C)C)c(=O)c1Cl`: the result in [1], in test [2], in test [3], in [4], in [5] and in test [6] was inactive. Also, the compound was called inactive in [7], in test [8], in test [9], in test [10], in test [11] and in test [12]. In addition, the compound was called inactive in [13], in test [14], in test [16], in [17], in test [18] and in test [19]. Further, in test [20], the outcome was inactive. Besides, the AC50 in test [15] is 50 µM (active).

For `CNC(=O)CSP(=S)(OC)OC`, the outcome in test [1], in [2], in test [3], in [4], in test [5] and in test [6] was inactive. Moreover, the compound was classed as inactive in test [7], in test [8], in [10], in test [11], in test [12] and in test [13]. The call in [14], in test [15], in [16], in [17], in [18] and in test [19] was inactive. Besides, the result in test [20] was inactive.

`OCCOc1ccccc1`: the compound was classed as inactive in test [1], in test [2], in test [3], in [4], in test [5] and in [6]. Also, the result in test [7], in test [8], in [10], in [11], in [12] and in test [13] was inactive. The compound was classed as inactive in test [14], in test [15], in test [16], in test [17], in [18] and in [19]. Besides, in test [20], the outcome was inactive.

The record behind these values is PubChem BioAssay (EPA / NIEHS).
